Our source for the inhibition values is PubChem BioAssay AID492992 (Johns Hopkins Ion Channel Center, 2010).

The campaign covered roughly 4,900 compounds. About 2,100 (43%) were called active.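 Rule for the calls: active = thallium signal inhibited by more than 5 SD of the compound-free buffer control wells, on both duplicate plates; inactive = the rest.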 The set was probably picked from earlier hits. Only a sample is shown.

This assay deals with Potassium channel subfamily K member 9 (Homo sapiens) (UniProt Q9NPC2). Description: KCNK9 potassium channel inhibitors, confirmation, HEK293 cells, thallium flux, duplicate (AID 492992).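 For inhibition: 0% = assay buffer control wells without compound.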 Particulars: FluxOR thallium flux fluorescence, at 10 µM; active compounds read high.
Sequence of Potassium channel subfamily K member 9 (Homo sapiens) (Q9NPC2 whole entry, looked up): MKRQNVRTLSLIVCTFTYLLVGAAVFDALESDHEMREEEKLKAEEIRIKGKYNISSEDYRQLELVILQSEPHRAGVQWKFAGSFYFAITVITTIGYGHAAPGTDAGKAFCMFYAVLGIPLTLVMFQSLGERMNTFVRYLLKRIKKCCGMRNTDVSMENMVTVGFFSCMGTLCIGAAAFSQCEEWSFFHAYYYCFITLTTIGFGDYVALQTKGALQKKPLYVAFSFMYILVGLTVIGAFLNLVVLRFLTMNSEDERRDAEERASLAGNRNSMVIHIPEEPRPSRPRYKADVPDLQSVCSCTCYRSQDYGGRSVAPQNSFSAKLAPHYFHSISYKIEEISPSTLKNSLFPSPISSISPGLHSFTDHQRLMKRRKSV
As usually defined, the inhibition is the drop in the measured response relative to a control, in per cent. Take `CN(CCOc1ccccc1)C(=O)c1cc(COc2c(F)cccc2F)on1`: the inhibition entry was “inactive”.

As for `CC(C)CC(COCc1ccc(Cl)cc1)N1CCN(C(=O)c2ccc(C(F)(F)F)cc2)CCC1=O` (centres undefined), the inhibition was 39.5% (active).

In the case of `Cc1[nH]c2ccccc2c1CCN(Cc1cccs1)C(=S)NC(C)(C)C`, the inhibition result is “inactive”.

In the case of `CCC(c1nnnn1Cc1ccco1)N(CCc1ccccc1)Cc1cc2cccc(C)c2[nH]c1=O` (centres undefined), the inhibition is 47% (active).

Take `Cc1c(C(=O)Nc2ccccn2)oc2ccc(Br)cc12`: the inhibition is 36% (active).

As for `CC(C)N(C(=O)CSc1nc(COc2ccccc2)nc2ccccc12)C(C)C`, the inhibition is 76.5% (active).

For `CCOc1ccccc1NC(=O)C12CC3CC(C1)CC(c1ccc(C)cc1)(C3)C2`, the inhibition result is “inactive”.

Take `CC1CCN(C(=O)c2ccc(CSc3ccc(Cl)cc3)cc2)CC1`: the inhibition result was “inactive”.

Regarding `Cc1cccc(N2CCN(C(=O)c3cccc(S(=O)(=O)N4CCc5ccccc5C4)c3)CC2C)c1` (centres undefined), the inhibition result was “inactive”.

`O=c1cc(CN2CCN(c3cccc(Cl)c3)CC2)c2cc3c(cc2o1)CCCC3`: the inhibition entry was “inactive”.

For the compound `Cc1ncoc1C(=O)N1CCCC(C(=O)c2ccc3c4c(cccc24)CC3)C1` (centres undefined), the inhibition result was “inactive”.

With `CCCCC(=O)Nc1ccccc1N1CCN(c2ccc(F)cc2)CC1`, the inhibition was 69% (active).

In the case of `O=C(Nc1ccccc1[N+](=O)[O-])C1C(c2ccccc2)=C1c1ccccc1`, the inhibition was 40% (active).

With `O=C1/C(=C/c2ccc(F)cc2)SC(=S)N1NS(=O)(=O)c1ccccc1`, the inhibition result is “inactive”.

Take `CCN(C(=O)COc1ccc(C(=O)c2ccccc2)cc1)c1ccccc1`: the inhibition was 40% (active).

As to `CCCCn1ccnc1C(=O)c1cccc(S(=O)(=O)N2c3ccccc3CC2C)c1` (centres undefined), the inhibition was 62% (active).

In the case of `O=C(Nn1c(SCc2ccc([N+](=O)[O-])cc2)nc2ccccc2c1=O)c1ccc(F)cc1`, the inhibition is 65% (active).

For `COc1cccc2cc(C(C)N(CCCN3CCOCC3)C(=O)Nc3ccc(Cl)cc3)oc12` (centres undefined), the inhibition was 42.5% (active).

On to `Cc1ccc(CN2CCN(/N=C/c3ccco3)CC2)c(C)c1`, for which the inhibition result was “inactive”.

With `COc1cc(Cl)c(C)cc1NC(=O)CSc1nnc(-c2ccco2)n1CC(C)C`, the inhibition is 41.5% (active).

For the compound `CSc1cccc(NC(=S)N(C(C)C)C(C)c2ccccn2)c1` (centres undefined), the inhibition was 66.5% (active).

Consider `CCCSc1nc(NCc2ccco2)c2c3c(sc2n1)COC(C)(CC)C3` (centres undefined), for which the inhibition is 40% (active).

As to `COc1ccc([N+](=O)[O-])cc1-c1nc2ccccc2nc1-c1ccccc1`, the inhibition result is “inactive”.

As to `COc1ccc(C(=O)NN2C(=O)C3C(c4ccccc4)C=CC(c4ccccc4)C3C2=O)cc1` (centres undefined), the inhibition entry is “inactive”.

Turning to `CC(C)(C)SCCSC1=CC(=O)CC(c2ccccc2)C1` (centres undefined), the inhibition entry was “inactive”.

`COc1ccc(C(=O)C2CCCN(C(=O)c3cc(C)on3)C2)cc1F` (centres undefined): the inhibition result is “inactive”.

Consider `O=C1c2ccccc2S(=O)(=O)N1CC(O)Cn1c2ccccc2c2ccccc21` (centres undefined), for which the inhibition was 28% (active).

Turning to `Cc1ccc(C)c(NC(=S)NNC(=S)Nc2ccc(C(C)C)cc2)c1`, the inhibition entry was “inactive”.

Turning to `COc1cccc(CN(C)C(=O)CC23CC4CC(CC(C4)C2)C3)c1OC`, the inhibition result is “inactive”.

For `Cc1cc(Cl)ccc1C(=O)C1CCCN(C(=O)CCN2CCCO2)C1` (centres undefined), the inhibition result was “inactive”.

As to `c1ccc(C(c2ccccc2)N2CCN(Cc3nnnn3C3CCCCC3)CC2)cc1`, the inhibition was 34.5% (active).

Take `COc1ccccc1C(c1nnnn1C(C)(C)C)N1CCN(Cc2ccccc2)CC1` (centres undefined): the inhibition was 76% (active).

Turning to `O=C(NCCc1ccccc1)c1ccc2c(c1)N(Cc1ccccc1)CCS2`, the inhibition result was “inactive”.

For the compound `O=C(C[C@H]1C(=O)N(c2ccc(F)c(F)c2)C[C@@H]1Cc1ccccc1)Nc1ccccc1`, the inhibition is 39% (active).

In the case of `COC(=O)c1sc(-c2ccc(C(C)(C)C)cc2)cc1NC(=O)/C=C/C(=O)O`, the inhibition entry is “inactive”.

Turning to `CCCC1=Nc2cc(C(=O)NCc3ccco3)ccc2Sc2ccccc21`, the inhibition was 31.5% (active).

For the compound `Cc1ccccc1N1CCN(Cc2nc(Cc3ccccc3F)no2)CC1`, the inhibition result is “inactive”.

`Cc1ccc(NC(=O)c2cc([N+](=O)[O-])ccc2Cl)c(O)c1`: the inhibition is 58.5% (active).

`Cc1ccc(SCC(=O)c2cc(C)c(OC(=S)N(C)C)c(C)c2)cc1`: the inhibition result was “inactive”.

For the compound `COc1cc(Cl)ccc1OCc1cc(C(=O)N2CC[C@@H]3CCCC[C@H]3C2)no1`, the inhibition result is “inactive”.

Regarding `CC(C)C(=O)Nc1cccc(NC(=S)NC(=O)C(c2ccccc2)c2ccccc2)c1`, the inhibition is 52% (active).

For `COC(C(=O)Nc1ccc(S(=O)(=O)Nc2ccc(C)c(C)c2)cc1)c1ccccc1` (centres undefined), the inhibition entry is “inactive”.

Take `Cc1cc2ccccn2c1C(=O)c1cccc(F)c1`: the inhibition result was “inactive”.

On to `COc1ccccc1NC(=O)CSc1nc2sc(C)c(C)c2c(=O)n1Cc1ccco1`, for which the inhibition is 48.5% (active).

For `COc1ccc(C(=O)C2CCCN(Cc3ccc4nonc4c3)C2)c(C)c1` (centres undefined), the inhibition result was “inactive”.

`O=C(Cn1cc(C(=O)c2cccs2)c2ccccc21)NCc1cccs1`: the inhibition was 39% (active).

Regarding `COc1ccc(C2CC(c3cccs3)=Nc3ccccc3S2)cc1OC` (centres undefined), the inhibition was 40.5% (active).

`COc1ccc(-c2oc(/N=C/N3CCCC3)c(C#N)c2-c2ccc(OC)cc2)cc1`: the inhibition result was “inactive”.

With `O=S(=O)(Nc1cccc(Oc2ccc(Cl)cc2)n1)c1ccc(F)cc1`, the inhibition result was “inactive”.

Regarding `CC(Oc1ccc2ccccc2c1)C(=O)NNC(=S)NC(=O)c1ccco1` (centres undefined), the inhibition result is “inactive”.

`CCN(CC)S(=O)(=O)c1ccc(N(C)Cc2ccc(C(F)(F)F)cc2)nc1`: the inhibition result is “inactive”.

For the compound `COc1cc(Cl)c(S(=O)(=O)N2CCN(Cc3ccc4c(c3)OCO4)CC2)cc1Cl`, the inhibition result was “inactive”.

Take `CCCCCn1c(=O)c(C(=O)OCC)c(Cl)c2ccccc21`: the inhibition was 45.5% (active).

On to `COc1ccc(C(=O)C2CCCN(C(=O)c3ccc(OC)o3)C2)c(C)c1` (centres undefined), for which the inhibition entry is “inactive”.

For the compound `COc1cccc2sc(NNC(=O)c3nc4ccccc4s3)nc12`, the inhibition entry is “inactive”.

In the case of `O=C1c2ccccc2C2=Nc3ccccc3SC(c3ccccc3F)C12` (centres undefined), the inhibition was 50% (active).

On to `COc1cc(NC(=S)NCCSc2ccc(C)cc2)cc(OC)c1`, for which the inhibition is 27% (active).

Regarding `COc1ccc(OC)c(-c2csc(-c3cccs3)n2)c1`, the inhibition result is “inactive”.

Consider `COc1ccc(C2Nc3ccccc3C(=O)N2Cc2ccccc2)cc1Cn1nnc2ccccc21` (centres undefined), for which the inhibition result is “inactive”.

As to `Cc1ccc(C(=O)c2c(NC(=O)c3ccccc3)sc(C)c2C)cc1`, the inhibition result is “inactive”.

Take `CN(CCC(=O)Nc1cc(S(=O)(=O)N(C)C)ccc1Cl)CC(=O)Nc1ccc(F)cc1`: the inhibition was 51.5% (active).

With `N#Cc1nc(Cc2cccc3ccccc23)oc1NCc1ccc2c(c1)OCO2`, the inhibition is 45% (active).

Regarding `CCOc1ccccc1NC(=O)C1CCCN(S(=O)(=O)c2ccccc2)C1` (centres undefined), the inhibition result was “inactive”.

Take `COc1ccc(-c2noc(CSc3ccc(C)cc3)n2)cc1`: the inhibition entry is “inactive”.

For `CN(C)S(=O)(=O)N1CCC(Oc2cccc(C(=O)NCCCC3CCCC3)c2)CC1`, the inhibition was 62% (active).

For `COc1cccc(OC)c1C(=O)Nc1sc2c(c1C(N)=O)CCCC2`, the inhibition was 33% (active).

For `Clc1ccc(Cl)c(Oc2ccc(Oc3nc(Cl)ccc3Cl)cc2)n1`, the inhibition entry is “inactive”.

For `O=C(COC(=O)/C(=C/c1cccs1)c1cccs1)NCc1ccccc1Cl`, the inhibition was 29% (active).

For `Cc1nn(CC(=O)Nc2nc3ccccc3s2)c(C)c1[N+](=O)[O-]`, the inhibition is 48% (active).

In the case of `Cc1cccc(NC(=O)N(Cc2cc3cc(C)cc(C)c3[nH]c2=O)CC2COCCO2)c1` (centres undefined), the inhibition result was “inactive”.

`Oc1ccc(/C=N/Nc2nc(-c3ccccc3F)nc3ccccc23)c(O)c1`: the inhibition entry was “inactive”.

For `CCOC(=O)c1cc2sccc2n1Cc1ccc(C#N)cc1`, the inhibition is 65% (active).

`Cc1cc2ccccn2c1C(=O)c1cccc(S(=O)(=O)N2CCOCC2)c1`: the inhibition entry is “inactive”.

For the compound `CCOC(=O)[C@@H]1[C@H]2COc3ccc(Br)cc3[C@H]2N2C(=O)N(c3ccc(Cl)cc3)C(=O)[C@@]12C`, the inhibition was 56.5% (active).

Turning to `CCOC(=O)C1(CCOc2ccccc2)CCN(Cc2cc(OC)c(O)cc2Cl)CC1`, the inhibition result is “inactive”.

In the case of `COc1ccc(Nc2ncnc3sc(-c4ccccc4)cc23)c(OC)c1`, the inhibition was 33.5% (active).

Take `Cc1ccc(-c2csc(NCCc3nc4cc(Cl)c(Cl)cc4n3CCOCCO)n2)cc1`: the inhibition is 54% (active).

In the case of `Cc1cc(C)cc(NC(=O)CSCc2cnn(-c3ccccc3)c2-n2cccc2)c1`, the inhibition result was “inactive”.

In the case of `COc1ccccc1/C=C/C=N/n1c(-c2ccc(Cl)cc2Cl)n[nH]c1=S`, the inhibition result was “inactive”.

In the case of `COc1cccc(-c2nn(C)c3sc(C(=O)N4CCN(c5ccccc5)CC4)cc23)c1`, the inhibition entry was “inactive”.

For `COC(=O)Cn1cnc2scc(-c3ccc(C)c(C)c3)c2c1=O`, the inhibition result is “inactive”.

On to `CCOC(=O)N1CCN(C(=O)COc2ccc3oc4c(c3c2)CCCC4)CC1`, for which the inhibition result is “inactive”.

Consider `Cc1cccc(C(=O)Nc2ccccc2N2CCN(c3ccc(F)cc3)CC2)c1`, for which the inhibition is 40% (active).

Turning to `Cc1ccccc1CSc1nnc(CCCCCNC(=O)OC(C)(C)C)o1`, the inhibition entry was “inactive”.

On to `CC1(C)CC(=O)CC2(C1)NCC(c1ccccc1Cl)c1c2[nH]c2ccccc12` (centres undefined), for which the inhibition is 66.5% (active).

Turning to `O=C(Oc1ccc(Br)cc1C(=S)N1CCOCC1)c1cccc([N+](=O)[O-])c1`, the inhibition is 50% (active).

Consider `O=C(COc1ccc(Cl)cc1Cl)N/N=C/c1ccccn1`, for which the inhibition was 47% (active).

In the case of `CCCCCCCCCCOC(=O)Cn1c(COc2ccc(C)cc2)[n+](C)c2ccccc21`, the inhibition is 65% (active).

For the compound `Cc1ccc(CN(N=Nc2nonc2N)c2nonc2N)c(C)c1`, the inhibition was 68.5% (active).

In the case of `O=C(Nc1nnc(SCc2ccc(Cl)cc2Cl)s1)C1COc2ccccc2O1` (centres undefined), the inhibition result is “inactive”.

`COCCN(C(=S)Nc1cccc(Cl)c1C)C(C)c1ccco1` (centres undefined): the inhibition entry is “inactive”.

As for `O=C(Nc1ccc(Br)c2cccnc12)c1ccc(Cn2cc([N+](=O)[O-])cn2)o1`, the inhibition result is “inactive”.

Consider `CC1(C)CC(N2CCN(C(c3ccccc3)c3ccccc3)CC2)=CC(=[N+]2CCCCC2)C1`, for which the inhibition is 68% (active).

For the compound `COc1ccc(C2CC(c3cccs3)=NN2c2ccccc2)cc1` (centres undefined), the inhibition is 50% (active).

For the compound `FC(F)(F)c1cc(-c2ccco2)nc(NCc2ccc(Cl)cc2)n1`, the inhibition entry was “inactive”.

For the compound `CCN(CC)C(=O)CC1(c2ccccc2OC)CCOC(C(C)C)C1` (centres undefined), the inhibition is 36.5% (active).

`O=C(NCc1ccccc1)C1=C[C@@H](C2CCCCC2)C[C@@H](OCc2ccc(CO)cc2)O1`: the inhibition entry is “inactive”.

As for `CCOc1ccc(CN(Cc2ccco2)C(c2cccs2)c2nnnn2C(C)(C)C)cc1` (centres undefined), the inhibition was 60.5% (active).

Turning to `O=C(/C=C/NNC(=O)c1cccc(Br)c1)c1ccccc1`, the inhibition is 60% (active).
